# HMGR II inh: inhibitors of E. faecalis class II HMGR, primary screen, biochemical, Enterococcus faecalis | purified E. faecalis HMGR, NADPH absorbance 340 nm kinetic | inhibition, % at 10 µM | hit rate 0.41% among 190,000 | AID 1066, 2008 | HMG-CoA reductase (Enterococcus faecalis, mvaE);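 active = inhibition above a set limit, the median over all tested compounds plus 3 SD, cut at about 9.5% in these data; inconclusive = no clear call, values can overlap the other calls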;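 note: enzyme runs in reverse so mevalonate oxidation gives rising NADPH absorbance; 0% = complete reaction with DMSO and 100% = background rate lacking mevalonate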
# eIF4H inh: human eIF4H binding inhibitors, primary screen, translation initiation inhibitor project, biochemical, uHTS, fluorescence polarization; hit rate 0.94% among 290,000; eIF4H fluorescence polarization binding assay; Eukaryotic translation initiation factor 4H (Homo sapiens), Q15056; inhibition, % at 35 µM;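 note: calls also rest on retests at 20 µM and on dose response follow-up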
# MLLE-PAM2 inh: inhibitors of PABP1 MLLE–PAM2 peptide binding, primary screen, biochemical, fluorescence polarization, FITC-PAM2, GST-MLLE; Polyadenylate-binding protein 1 (Homo sapiens), P11940; inhibition, % at 20 µM; hit rate 0.36% among 360,000; AID 588489, 2011; in the data active = inhibition above about 35%, passing the limit was not always enough;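 note: plate controls were DMSO wells with GST-MLLE for no effect and wells lacking GST-MLLE protein for full effect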
# PABP FP inh: PABP poly(A) RNA binding inhibitors, primary screen, biochemical, fluorescence polarization, uHTS; Polyadenylate-binding protein 1 (Homo sapiens), P11940; calls only at 35 µM; hit rate 1% among 290,000;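 note: calls also rest on retests at 20 µM and on dose response follow-up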
# PHOSPHO1 block: PubChem AID 1565. Phosphoethanolamine/phosphocholine phosphatase (Homo sapiens), Q8TCT1. recombinant PHOSPHO1, absorbance phosphatase assay. inhibition, % at 13.3 µM. hit rate 1.1% among 290,000; in the data active = inhibition above about 60%
# Target sequence (Q8TCT1 whole entry, looked up): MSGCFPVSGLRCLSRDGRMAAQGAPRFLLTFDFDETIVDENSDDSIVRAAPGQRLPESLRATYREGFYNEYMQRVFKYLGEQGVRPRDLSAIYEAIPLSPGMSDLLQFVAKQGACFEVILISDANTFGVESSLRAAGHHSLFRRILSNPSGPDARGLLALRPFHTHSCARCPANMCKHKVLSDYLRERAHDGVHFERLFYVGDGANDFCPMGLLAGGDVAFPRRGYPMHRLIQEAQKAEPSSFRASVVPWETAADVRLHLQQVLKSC
# Numbers without * were called inactive; i = inactive; ? = inconclusive; . = no result given; + = active, no number. Hits are enriched below; roughly 2.4% of the tested compounds scored in any of these assays. Unless noted, the rule behind the calls is not given here.
SMILES,HMGR II inh,eIF4H inh,MLLE-PAM2 inh,PABP FP inh,PHOSPHO1 block
CCCCN(C)C1=Nc2cccc3cccc1c23,1,13,-94,i,63*
Cc1ccc(C(=O)CC2(O)C(=O)N(C)c3ccccc32)s1 (stereo not given),14*,-2,5,i,39
CN1C2C=C3C(C#N)=C(N)C(C#N)(C#N)[C@@H](c4ccsc4)[C@@H]3C1CC2 (stereo not given in full),-1,66*,.,+,1
CCN(CC)c1ccc(NC(=O)CSc2ccsc2[N+](=O)[O-])c(C)c1,-9,?,8,+,-47
C=CCn1c(SCC(=O)c2cc(C)n(Cc3cccs3)c2C)nnc1-c1ccncc1,-1,11,-13,i,-57
CCOC(=O)C1(Cc2ccccc2)CCCN(C(=O)COc2ccccc2OC)C1 (stereo not given),.,.,-2,.,.
COc1cc2c(cc1NC(=O)Nc1ccc(F)cc1)oc1ccccc12,3,92*,1,+,1
COc1ccc(C(c2nnnn2C(C)(C)C)N2CCN(c3nc4ccccc4s3)CC2)cc1 (stereo not given),2,-1,1,i,24
CC(C)c1ccc(N(CC(=O)NC2CCCC2)C(=O)CCC(=O)Nc2nccs2)cc1,.,-6,-9,i,-10
Nc1ccc(NC(=O)CCN2CCOCC2)cc1,.,-6,-10,i,19
Clc1ccc(C2Nc3cccc4cccc(c34)N2)cc1,.,86*,18,+,30
CC1CCN(c2nc3c(c(=O)[nH]c(=O)n3C)n2CC(C)CSc2nnnn2-c2ccccc2)CC1 (stereo not given),0,5,-8,+,-27
N#Cc1c(NC(=O)CN2CCCCC2)sc2c1CCC2,0,45*,24,i,-6
COc1ccc(-c2cc(C3CCNCC3)[nH]n2)cc1,.,10,-3,i,2
CCOC(=O)c1[nH]c2ccccc2c1NC(=S)Nc1cccc(C)c1C,2,-1,41*,i,-26
COC(=O)c1ccc(CSc2n[nH]c(=S)s2)o1,-1,-11,-44,i,102*
O=C(COc1ccccc1)Nc1nnc(S(=O)(=O)N2CCCCC2)s1,.,-7,-16,i,44
CC1Cc2cccc3ccc(=O)n(c23)C1 (stereo not given),.,.,3,.,.
COc1ccc(C(=O)NNC(=S)NC(=O)/C=C/c2cccs2)cc1,-2,21,6,i,90*
CCSCc1nnc(SCC(=O)Nc2nc3ccccc3s2)n1C,-5,3.0*,-113,+,-42
CC(C)c1ccc(CN2CCC2(C)C(=O)Nc2cnc3ccccc3c2)cc1 (stereo not given),.,.,-3,.,.
S=c1[nH]nc(-c2cccnc2)n1C1CCCCC1,-1,-11,21,i,6
O=C(Cc1cccc2ccccc12)N/N=C/c1ccc(Sc2cccc3cccnc23)o1,2,38,.,i,80*
O=C1NN(c2ccc(Cl)c(Cl)c2)C(=O)/C1=C/c1ccc(-c2ccccc2C(=O)O)o1,.,40*,24,+,33
O=C(Nc1nccs1)c1cccc(N2C(=O)c3cccc4c([N+](=O)[O-])ccc(c34)C2=O)c1,-2,20,3,i,78*
SMILES,HMGR II inh,eIF4H inh,MLLE-PAM2 inh,PABP FP inh,PHOSPHO1 block
Cc1cc(C(F)(F)F)c2c(N)c(C(=O)Nc3cc(C)on3)sc2n1,-9,59*,24,+,41
CCC(C)c1ccc(NC(=O)NCCN2CCCCC2)cc1 (stereo not given),.,-3,8,i,.
Cc1ccsc1C(=O)N1CCC1(C)C(=O)NS(=O)(=O)c1ccc(C#N)cc1 (stereo not given),.,.,6,.,.
CCOC(=O)CCCCC(=O)c1[nH]c(=O)[nH]c1CSc1nc(-c2ccccc2)c(C#N)c(=O)[nH]1,-6,0,40*,i,26
Cc1cccn2c(=O)c(/C=C(\C#N)S(=O)(=O)c3ccccc3)c(N3CCN(Cc4ccccc4)CC3)nc12,.,78*,21,+,-188
COC(=O)C1=C(O)/C(=C\c2ccc(CNC(=O)C(=O)Nc3ccc(C)cc3)o2)N=C1C,-3,?,-10,?,8
Cc1ccc(OCC(=O)Nc2ccc(C(N)=O)cc2)cc1,.,3,-3,i,26
CCS(=O)(=O)N1Cc2ccccc2CC1C(=O)N(C)Cc1ccc(OC)c(F)c1 (stereo not given),.,-7,-7,i,16
Cc1onc(-c2ccccc2Cl)c1C(=O)NC(=S)NCC(=O)c1ccccc1,-4,-6,11,i,63*
CCOC(=O)C1(CCOc2ccccc2)CCN(Cc2ccc(O)cc2)CC1,.,5,0,i,14
CCOc1ccccc1N1CCN(CC(=O)NC(C)c2ccccc2)CC1 (stereo not given),.,3,-9,i,24
O=C(NCCn1ccc2ccccc21)C1CCCCC1,-8,2,-16,i,24
COc1ccc(C(=O)/C=C/c2ccc(N3CCCCC3)c([N+](=O)[O-])c2)cc1,-1,+,2,+,-19
CS(=O)(=O)c1ccc(C(=O)Nc2ccc(N3CCCC3)cc2)c(Cl)c1,0,82*,0,+,-12
Cc1ccc2cc3c(N)c(C(=O)N4CCOCC4)sc3nc2c1,3,0,1,i,61*
Fc1c(F)c(F)c(N=Cc2ccc3ncccc3c2)c(F)c1F,1,0.6*,3,+,-12
CC1=C(C)NC(=S)SC1,-4,-4,26,i,73*
C=CCn1c(CC(=O)Nc2ccc(C)cc2C)nnc1SCC(=O)N1CCOCC1,.,-8,1,i,3
Cc1nc(SCC(=O)O)c(C#N)c2c1CCCC2,.,108*,-29,+,2
Cc1cc2ccccc2n1CCNC(=O)c1cccs1,-6,42*,14,+,12
CCN(CC)C(=S)NC(=O)c1ccc(OC)c(Br)c1,-2,4,35,i,8
CC1=CC2(O)OCCN(CCO)C2=CC1=O (stereo not given),-3,82*,17,i,-10
CCN(CC(=O)Nc1ccc(OC)cc1)C(=O)CSCC(=O)Nc1cc(C)on1,.,.,15,.,.
Cc1ccc(OCC(=O)Nc2nnc(S(=O)(=O)N3CCCCCC3)s2)cc1,.,66*,-13,i,10
O=C(CN1C(=O)S/C(=C/c2cccn2-c2ccc(O)cc2)C1=O)N1CCCC1,.,-2,0,i,30
Cc1cccc(NC(=S)NNC(=S)NCc2ccccc2)c1,-1,79,31,i,78*
CCOCc1c(C(=O)NCC(c2ccco2)N2CCCC2)oc2ccccc12 (stereo not given),.,.,6,.,.
CN1CCN(c2ccc(CNC(=O)C3Cc4c(-c5ccc(Cl)cc5)ccnc4O3)cc2)CC1 (stereo not given),.,.,1,.,.
CCn1c(SCC(=O)c2ccc3ccccc3c2)nnc1-c1ccco1,-2,14,5,i,73*
O=C1NC(Cc2ccc(O)cc2)c2nc3ccc(Br)cc3c(=O)n2-c2ncccc21 (stereo not given),.,.,-27,.,.
